What all share (experiment): NCI-60 one-dose screen, 48 h (100 = growth as untreated, 0 = no growth, -100 = all killed)
One assay concerns DU-145 prostate. The following applies: 10 µM unless noted.
Another assay deals with K-562 leukemia. The following applies: 10 µM unless noted.
Another assay relates to MALME-3M melanoma. The conditions noted are these: 10 µM unless noted.
The test system of a further assay is MDA-MB-231 breast. The conditions noted are these: 10 µM unless noted.
For the next assay, the system named is RXF 393 renal. The following applies: 10 µM unless noted.
The subject of a further assay is SF-268 CNS. The conditions noted are these: 10 µM unless noted.
Another assay concerns SF-295 CNS. The conditions noted are these: 10 µM unless noted.
In another assay the test system is SF-539 CNS. The following applies: 10 µM unless noted.
Another assay relates to UACC-257 melanoma. The following applies: 10 µM.
In another assay the test system is M14 melanoma. The conditions noted are these: 10 µM unless noted.

This is part of a sample that, as a whole, favours compounds with a hit. Of some 83,000 tested, about 20% had one in any assay.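 Growth was measured after 48 h exposure to one concentration of compound in 96-well plates. Values under 10 count as active.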 Values without a mark were called inactive. Active and inactive are the calls of the source.

`CCNC(=O)Oc1ccc(/C(=C(/C)c2ccccc2)c2ccc(OCCN3CCCC3)cc2)cc1`: the growth in the assay with DU-145 prostate was 89.5%; with K-562 leukemia, 11.3%; with MALME-3M melanoma it was 30%; with MDA-MB-231 breast, 66.7%; with RXF 393 renal, 54.6%; with SF-268 CNS, 80.3%. Further, the growth is 60.5% in the assay with SF-295 CNS, 49.7% in the assay on SF-539 CNS, -3.88% (active) with UACC-257 melanoma and 24.3% in the assay on M14 melanoma.

On to `O=C(/C=C1\C=CN(CCCCF)c2ccccc21)n1ccc2ccccc21`, for which the growth with DU-145 prostate is 127%; in the assay on K-562 leukemia, 104%; in the assay with MALME-3M melanoma it was 100%; in the assay on MDA-MB-231 breast, 94.9%; with RXF 393 renal, 126%; with SF-268 CNS, 121%. Besides, the growth in the assay with SF-295 CNS is 106%; with SF-539 CNS it was 98.8%; in the assay with UACC-257 melanoma, 110%; with M14 melanoma, 101%.

`O=C1c2c(O)cc(O)cc2O[C@@H](c2ccc(O)cc2)[C@@H]1c1c(O)cc(O)c2c(=O)cc(-c3ccc(O)c(O)c3)oc12`: the growth in the assay with DU-145 prostate is 106%; in the assay on K-562 leukemia, 111%; in the assay on MALME-3M melanoma, 90.7%; with MDA-MB-231 breast, 111%; with RXF 393 renal, 112%; with SF-268 CNS it was 101%. Besides, the growth in the assay on SF-295 CNS was 108%; in the assay on SF-539 CNS, 95.8%; in the assay with UACC-257 melanoma it was 108%; in the assay on M14 melanoma it was 94.8%.

In the case of `COc1ccc(-c2ccc3c4c(cccc24)C(=O)N(N2C(=O)c4cccc5cccc(c45)C2=O)C3=O)cc1`, the growth with DU-145 prostate is 112%; in the assay with K-562 leukemia, 86.4%; in the assay on MALME-3M melanoma it was 93.1%; with MDA-MB-231 breast it was 83.7%; in the assay with RXF 393 renal, 108%; in the assay on SF-268 CNS, 97.8%. For the same compound, the growth with SF-295 CNS is 105%; in the assay with SF-539 CNS it was 95.7%; in the assay on UACC-257 melanoma, 105%; in the assay on M14 melanoma, 94.1%.

As for `C=C(C)[C@@H]1CC[C@]2(COS(C)(=O)=O)CC[C@]3(C)[C@H](CC[C@@H]4[C@@]5(C)CCCNC(C)(C)[C@@H]5CC[C@]43C)[C@@H]12`, the growth in the assay with DU-145 prostate was 42.1%; with K-562 leukemia it was 1.12% (active); with MALME-3M melanoma, 97%; in the assay with MDA-MB-231 breast, 91.6%; with RXF 393 renal, 85.3%; in the assay with SF-268 CNS, 106%. Further, the growth was -40.1% (active) in the assay with SF-295 CNS, 84.9% in the assay on SF-539 CNS, 107% in the assay with UACC-257 melanoma and 84% in the assay with M14 melanoma.

On to `COc1cc(CNC(=O)Cc2ccccc2[N+](=O)[O-])ccc1OCC(=O)NO`, for which the growth in the assay on DU-145 prostate was 108%; with K-562 leukemia it was 105%; in the assay on MALME-3M melanoma it was 100%; in the assay on MDA-MB-231 breast, 102%; in the assay on RXF 393 renal it was 116%; in the assay on SF-268 CNS, 102%. Further, the growth in the assay on SF-295 CNS was 105%; in the assay with SF-539 CNS, 95.9%; in the assay on UACC-257 melanoma, 105%; in the assay on M14 melanoma, 101%.

`O=C(NCCCCCCNC(=O)c1c2c(nc3ccccc13)-c1cccnc1SC2)c1c2c(nc3ccccc13)-c1cccnc1SC2`: the growth is 104% in the assay on DU-145 prostate; 73.4% with K-562 leukemia; -16.5% (active) with MALME-3M melanoma; 59.3% in the assay with MDA-MB-231 breast; 73.4% with RXF 393 renal; 77.7% with SF-268 CNS. Besides, the growth with SF-295 CNS is 94.7%; with SF-539 CNS, 86.8%; with UACC-257 melanoma it was 17.1%; in the assay with M14 melanoma, 30.8%.

For the compound `C#C[C@]1(O)CC[C@H]2[C@@H]3CC=C4c5sc(Nc6cc(OC)ccc6OC)nc5CC[C@]4(C)[C@H]3CC[C@@]21C`, the growth was 43.8% in the assay with DU-145 prostate; 6.54% (active) with K-562 leukemia; 14.4% in the assay on MALME-3M melanoma; 35.9% with MDA-MB-231 breast; -57.4% (active) in the assay with RXF 393 renal; 30.8% with SF-268 CNS. Besides, the growth in the assay with SF-295 CNS was -67% (active); in the assay on SF-539 CNS, -19.4% (active); with UACC-257 melanoma, 0.933% (active); with M14 melanoma it was -1.11% (active).

Regarding `C#CCOc1ccc(/C=N/Nc2nc(-c3cc(Cl)ccc3Cl)cs2)cc1`, the growth in the assay with DU-145 prostate was 102%; in the assay on K-562 leukemia, 78.7%; in the assay on MALME-3M melanoma, 99.3%; with MDA-MB-231 breast, 84.7%; in the assay with RXF 393 renal, 111%; in the assay with SF-268 CNS it was 95.7%. The growth in the assay on SF-295 CNS is 89.7%; in the assay with SF-539 CNS, 102%; in the assay on UACC-257 melanoma it was 103%; in the assay with M14 melanoma, 94.8%.

For the compound `O=C(CCCCCCN1CC(=O)N2[C@@H](c3cc(F)cc(F)c3)c3[nH]c4ccccc4c3C[C@H]2C1=O)NO`, the growth is 65.7% in the assay on DU-145 prostate; 32.2% with K-562 leukemia; 30.7% in the assay with MALME-3M melanoma; 62% in the assay with MDA-MB-231 breast; 33.6% with RXF 393 renal; 79.8% in the assay with SF-268 CNS. In addition, the growth was 60% in the assay with SF-295 CNS, 60.5% with SF-539 CNS, 44.1% with UACC-257 melanoma and 51.9% with M14 melanoma.

Consider `CN(C)CCn1c2ccc(N)cc2c2nc3ccccc3nc21`, for which the growth in the assay with DU-145 prostate was 25.3%; in the assay with K-562 leukemia it was 13.7%; with MALME-3M melanoma it was 44.1%; in the assay on MDA-MB-231 breast, 32.7%; in the assay on RXF 393 renal it was 35.4%; with SF-268 CNS, 43.4%. The growth was 32.3% in the assay on SF-295 CNS, 21.3% with SF-539 CNS, 38.4% in the assay with UACC-257 melanoma and 35.9% in the assay with M14 melanoma.

Regarding `IP(CCCCCCCCCCSc1n(Cc2ccc3ccccc3c2)c(-c2ccccc2)c(-c2ccccc2)[n+]1Cc1ccc2ccccc2c1)(c1ccccc1)(c1ccccc1)c1ccccc1`, the growth is -69.6% (active) with DU-145 prostate; -46.4% (active) in the assay with K-562 leukemia; -70.5% (active) with MALME-3M melanoma; -63.7% (active) in the assay with MDA-MB-231 breast; -35.6% (active) with RXF 393 renal; -54.6% (active) in the assay with SF-268 CNS. In addition, the growth with SF-295 CNS is -77.6% (active); in the assay on SF-539 CNS, -66.7% (active); in the assay with UACC-257 melanoma, -55.8% (active); with M14 melanoma, -61.2% (active).

Take `NC(=O)C(=Cc1ccc(Cl)cc1)C(N)=O`: the growth in the assay on DU-145 prostate is 39.7%; in the assay on K-562 leukemia, 31.8%; in the assay with MALME-3M melanoma it was 82%; in the assay with MDA-MB-231 breast, 80.3%; in the assay on RXF 393 renal, 62.9%; in the assay with SF-268 CNS, 84.8%. In addition, the growth is 71.9% with SF-295 CNS, 55.6% in the assay with SF-539 CNS, 68.3% in the assay with UACC-257 melanoma and 70.3% in the assay with M14 melanoma.

Values taken from PubChem BioAssay (NCI).
